NS1 function inh = influenza NS1 inhibition. Potency, µM (top dose mostly 46.1 µM), without a hit: top-dose activity, positive = more growth. 0.4% of 270,000 active. AID 2326; calls by dose curve; further: actives are rising curves; nearly all actives have a fitted effect of over 50% in size
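OD600 was taken as the measure of yeast growth restored by compound in an NS1-expressing S. cerevisiae strain. Cells had been washed out of glucose medium and diluted 1:100 into galactose -URA medium, pH 6.0.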
Pf growth 48h = inhibits P. falciparum growth in the first generation, 48 h; 5.9% of 310,000 active; P. falciparum luciferase growth in erythrocytes, 48 h; AID 504832; Potency, µM (highest dose often 28.7 µM), without a hit: at the highest dose activity change, negative = inhibition, actives largely listed as inhibitors; further: on the % scale 0 is the no-effect control and ±100 the full control effect
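Erythrocytes infected with P. falciparum carrying an integrated firefly luciferase reporter (2% hematocrit, 0.1% parasitemia final) were exposed to compounds in RPMI 1640 with 0.5% Albumax at 37 C, 5% CO2. Growth inhibition was scored as reduced luminescence.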
RE007 growth inh = less growth of the S. pombe RE007 Vpr strain; S. pombe RE007 Vpr strain, BacTiter-Glo ATP luminescence, 24 h; Potency, µM (titrated, usually from 92.2 µM), for inactives: at the highest dose activity change, negative = less growth, actives largely listed as inhibitors; 0.21% of 360,000 active; AID 651644; active means well fitted falling curve with a large enough effect; inconclusive means small, poorly fitted or top-dose-only effect; inactive means no such curve, though single readings can be large or run the other way; further: on the % scale 0 is the no-effect control and ±100 the full control effect; nearly all actives have a fitted effect of over 50% in size
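Fission yeast RE007 carrying one integrated HIV-1 vpr copy, seeded at OD 0.01 in PMG+AL medium with 23 nL pinned compound. Grown 24 h at 30 degrees; viability read by BacTiter-Glo luminescence after 5 min.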
Pf growth 96h = P. falciparum growth inhibition at 96 hours | 6.9% of 320,000 active | P. falciparum luciferase reporter growth, 96 h | Potency, µM (top dose mostly 28.7 µM), for inactives: top-dose activity change, negative = inhibition, usual class: inhibitors; further: on the % scale 0 is the no-effect control and ±100 the full control effect
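Two-generation exposure (96 h) targets delayed-death phenotype. Reporter parasites carrying integrated firefly luciferase, in red cells at 2% hematocrit and 0.05% parasitemia final, kept at 37 C, 5% CO2; luminescence loss indicates inhibition.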
SARS PLP yeast = SARS-CoV PLP inhibition in yeast; S. cerevisiae expressing SARS-CoV PLpro, growth rescue; Potency, µM (series often up to 32.9 µM), inactives show at the highest dose activity, positive = growth rescue, most hits filed as activators; 0.19% of 330,000 active; AID 485353; calls by dose curve; further: 0% is about no effect; nearly all actives have a fitted effect of over 55% in size
The depositor's hits bear a star; ? = inconclusive; . = not tested or not shown; [ ] = dose if it differs, or a comment. Most compounds without a hit are left out; they make up all but 9.5% or so of the library. Unless noted, the call rests on the fitted dose curve; in most records, active means well fitted inhibition curve with a large enough effect; inconclusive means small, poorly fitted or top-dose-only effect, or another doubt; inactive means no such curve, though single readings can be large or run the other way. Potency means the concentration at half of the fitted maximal effect.

SMILES	NS1 function inh	Pf growth 48h	RE007 growth inh	Pf growth 96h	SARS PLP yeast
CN(C(=O)c1cc(-c2cccs2)nn1-c1ccccc1)C1CCS(=O)(=O)C1 (stereo not given)	.	.	-8.3%	.	.
CC(=O)c1ccc(OCc2cc(C(=O)N3CCCCCCC3)no2)cc1	-49.4%	-9.9%	12.8%	13.1µM*	-3.4%
COC(=O)c1ccc(C(=O)O)nc1	-5.4%	13.1%	1.7%	?	0.6%
O=C(NCc1ccccn1)c1ccc(Br)s1	-2.9%	3.7µM*	-1.6%	.	-1.3%
COc1ccc(CN(C(=O)Cc2c[nH]c3ccccc23)C(C(=O)NC2CCCCC2)c2ccc(C)o2)cc1 (stereo not given)	?	5.22µM*	-3.5%[3.69 µM]	5.22µM*	-5.9%
CCOC(=O)NS(=O)(=O)c1ccc(CCNC(=O)c2cc(C)on2)cc1	-8.1%	-7.1%	18.5%	-18.2%	-13.8%
COc1cc(/C=C/[N+](=O)[O-])ccc1OC(=O)c1cccnc1	-98.4%	?	8.91µM*	9.7%	-12.4%
Fc1ccc2nncc(SCc3ccccc3Cl)c2c1	.	.	11.9%	.	.
COc1ccnc(N=CNOCc2cccc(C(F)(F)F)c2)c1C#N	-4.8%	8.4%	-4.7%	14.7µM*	-2.1%
Cc1nnc(N/N=C/c2c(O)n(-c3cccc(C(F)(F)F)c3)c(=O)c3ccccc23)[nH]c1=O	7.0%	6.57µM*	.	?	-1.5%
O=C(CSc1nnc(-c2ccccc2F)n1C1CC1)N1CCCC1	.	.	12.1%	.	.
COC(=O)C1=C(N)Oc2cc(C)n(CCc3ccccc3)c(=O)c2C1c1cccnc1 (stereo not given)	-49.6%	10.4µM*	-0.4%	?	0.2%
COc1cc(C(=O)O[C@H]2C/C(C)=C/CC[C@@]3(C)O[C@@H]3[C@H](O)[C@@H]2C(C)C)cc(OC)c1OC	-10.5%	?	-2.6%	?	-0.8%
O=C(CN1C(=O)NC2(CCCCCC2)C1=O)NCCc1ccc(F)cc1	.	13.9%	10.3%	?	4.8%
O=C(N/N=C/c1ccncc1)c1cccc(N/N=C/c2ccncc2)c1	.	-14.7%	-11.4%	?	0.7%
CN(c1ccc(OCC(=O)NCCc2ccccc2)cc1)S(=O)(=O)c1ccc(Cl)cc1	.	8.28µM*	1.2%	?	3.4%
COc1ccc(CCn2c(=N)c(C(=O)NC3CCCCC3)cc3c(=O)n4ccccc4nc32)cc1	10.4%	0.928µM*	-0.3%	?	13.3%
CCOC(=O)C1CCCN(C(=O)c2cn(CC)c3ccc(S(=O)(=O)N4CCCC4)cc3c2=O)C1 (stereo not given)	0.2%	11.7µM*	2.5%	.	-4.2%
Cc1c([N+](=O)[O-])cc(C(=O)Nc2ccc(Cc3ccncc3)cc2)cc1[N+](=O)[O-]	7.4%	13.1µM*	-12.8%	-3.6%	4.8%
COCCCNC(=O)c1ccc(N(C)S(=O)(=O)c2ccc(OC)cc2)cc1	-8.9%	7.4%	1.1%	1.9%	1.2%
Cc1ccc(C)c(OCCC(=O)Nc2cc(S(=O)(=O)N3CCCCC3)ccc2C)c1	.	.	1.1%	.	-2.9%
O=C(Nc1cccc(F)c1)C1CCCN(S(=O)(=O)c2cnc[nH]2)C1 (stereo not given)	7.0%	16.3%	10.6%	9.28µM*	-0.9%
CC(C)(CC(=O)O)CC(=O)NNc1ncccc1C#N	0.0%	4.15µM*	-12.4%	-12.0%	-0.8%
O=c1cc(CSc2ccccc2)[nH]c2ccccc12	2.3%	10.4µM*	-5.5%	27.8%	0.1%
O=C1C(Cl)=C(Nc2cccc(O)c2)C(=O)N1Cc1ccccc1	.	-23.6%	1.1%	4.65µM*	-1.6%
SMILES	NS1 function inh	Pf growth 48h	RE007 growth inh	Pf growth 96h	SARS PLP yeast
COc1ccccc1CNc1ccc(N2CCOCC2)c(C(=O)O)c1	5.9%	13.2%	1.4%[3.69 µM]	13.1µM*	8.3%
Cc1ccc(S(=O)(=O)c2nc(-c3ccccc3)oc2N2CCC(C(N)=O)CC2)cc1	3.5%	?	5.2%	13.1µM*	0.8%
COc1ccc(C(CNC(=O)c2ccc(C)c(S(=O)(=O)Nc3ccccc3OC)c2)N2CCCC2)cc1 (stereo not given)	?	4.15µM*	-18.5%	?	7.6%
O=C1c2ccccc2NC(c2ccc3c(c2)OCO3)N1O (stereo not given)	-12.6%	-26.2%	-7.9%	0.37µM*	8.5%
O=C(Nc1ccncc1)c1ccc(Br)cc1	-31.1%	?	-21.3%	-10.3%	-6.7%
CCOC(=O)C1=C(C)NC(C)=C(C(=O)OCC)C1c1ccc(Br)o1	-7.2%	?	0.4%	11.7µM*	18.1%
COC(=O)CCCn1cc(CN(C)C2CN(Cc3cn(CCCC(=O)OC)nn3)S(=O)(=O)C2)nn1 (stereo not given)	.	.	16.5%	.	.
COc1ccc(C(C(=O)NC(C)(C)C)N(Cc2cccs2)C(=O)CCC(=O)Nc2cc(C)on2)cc1 (stereo not given)	-4.1%	?	14.8%	?	11.6%
COc1cccc2c1C(=O)CC1C2CCC2CC(=O)CCC21C (stereo not given)	.	.	-2.3%	.	.
O=C1CCCc2nc(N3CCN(c4ccccc4)CC3)ncc21	?	29.0%	-7.0%	-10.6%	0.8%
CCOC(=O)c1sc(NC(=O)CN(CC(C)C)CC(C)C)c(C(=O)OCC)c1C	?	2.33µM*	-3.4%	.	-1.7%
O=C(O)c1ccc2c(=O)n3c(nc2c1)/C(=C/c1cccc(Cl)c1Cl)CCCC3	0.1%	-25.2%	17.5%	11.7µM*	-9.9%
NS(=O)(=O)c1cccc(NC(=O)Nc2ccc(Cl)cc2)c1	-31.7%	-13.2%	-20.0%	15.6%	-1.9%
C=CCn1c(SCc2nc3c(c(=O)[nH]c(=O)n3CCCC)n2CCC)nnc1-c1ccccc1	0.6%	8.28µM*	0.2%	.	1.8%
Cc1cc(F)ccc1S(=O)(=O)N1CCCOC1CNC(=O)C(=O)NC1CCCC1 (stereo not given)	-6.9%	-0.5%	0.2%	2.0%	-1.5%
CCOC(=O)C1=C(O)C(=O)N(Cc2ccccc2)CC1	0.3%	-0.1%	-8.4%	18.8%	-0.8%
COc1ccc(-n2c(SCC(N)=O)nnc2-c2ccc(NS(=O)(=O)c3ccc(C)cc3)cc2)cc1	3.3%	.	-8.5%	10.4µM*	-9.2%
Cc1noc(C)c1S(=O)(=O)N(C)C[C@H]1Oc2ccc(NC(=O)NC(C)C)cc2C(=O)N([C@H](C)CO)C[C@@H]1C	.	.	48.1%	.	2.1%
C[C@H]1CCCC2(CC[N+](C)(CCC[N+](C)(C)C)CC2)C1 (stereo not given in full)	-5.0%	.	.	.	.
C=CCn1c(=O)c2ccccc2n2c(SC(C)C(=O)Nc3nc(-c4ccccc4)cs3)nnc12 (stereo not given)	-16.7%	10.4µM*	15.7%	?	-18.5%
CCc1ccc2[nH]c(=O)c(CN(CCCN3CCOCC3)C(=O)Nc3ccc(Cl)cc3)cc2c1	-7.4%	-9.7%	4.5%	54.3%	8.8%
CC1CCN(c2nncc3ccccc23)CC1	-14.9%	?	-11.3%	6.57µM*	-10.7%
C/C(=N\NC(=O)C1CCCN(S(=O)(=O)c2ccccc2)C1)c1ccccn1 (stereo not given)	-0.1%	2.33µM*	-10.9%	49.3%	1.3%
O=C(CN(c1ccccc1Cl)S(=O)(=O)c1ccccc1)NCc1ccccc1	7.1%	?	-1.4%	11.7µM*	-1.2%
COC(=O)Cn1ncc2c3ccccc3n(Cc3ccccc3)c2c1=O	-4.5%	?	-1.0%	5.22µM*	1.2%
O=C(Cc1cccc(NC(=O)C2CCCN(C(=O)C3CCCCC3)C2)c1)Nc1cccc(C(=O)N2CCCCC2)c1 (stereo not given)	.	.	-6.9%	.	.
Cc1ccc2c(c1)N(C(=O)CCC(=O)NCc1cccnc1)CC(C)O2 (stereo not given)	-12.0%	-8.6%	-9.0%	13.1µM*	-9.8%
COc1ccc(CN2CCCCCC2)cc1	-9.8%	?	7.1%	?	0.9%

Source: PubChem
